Calls of active or inactive are those of the source. Cut-off read from the data, not from the text of the source: active = activation above about 85%; inactive = the rest.

This assay addresses Peroxisome proliferator-activated receptor gamma (Homo sapiens) (UniProt P37231). In words: PPARg partial agonist activation, primary screen, cell-based, luciferase reporter, luminescence (AID 504452).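 Note: Cos-1 cells carrying PPARgamma and a response element luciferase reporter.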 The conditions noted are these: at 5 µM, stronger effect = higher value; activation (% of full agonist control): measured here: relative to full agonist control.

Peroxisome proliferator-activated receptor gamma (Homo sapiens), sequence (P37231 whole entry, looked up): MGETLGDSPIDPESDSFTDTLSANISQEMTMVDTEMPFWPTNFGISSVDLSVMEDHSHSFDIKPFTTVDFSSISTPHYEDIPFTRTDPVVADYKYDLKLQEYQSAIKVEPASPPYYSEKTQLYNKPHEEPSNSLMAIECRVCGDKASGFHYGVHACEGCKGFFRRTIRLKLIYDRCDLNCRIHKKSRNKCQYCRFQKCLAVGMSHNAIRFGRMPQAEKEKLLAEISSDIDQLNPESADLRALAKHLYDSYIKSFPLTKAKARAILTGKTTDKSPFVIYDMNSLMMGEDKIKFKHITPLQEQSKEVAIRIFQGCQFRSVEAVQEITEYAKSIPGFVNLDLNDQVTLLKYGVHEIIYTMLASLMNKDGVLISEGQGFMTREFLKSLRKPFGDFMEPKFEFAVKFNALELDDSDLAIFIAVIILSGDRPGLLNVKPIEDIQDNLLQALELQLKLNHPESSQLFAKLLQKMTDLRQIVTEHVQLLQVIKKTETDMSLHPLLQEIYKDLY

Turning to `CC1Cc2cc(/C(O)=C3/C(=O)C(=O)N(CCN4CCOCC4)C3c3ccc(N(C)C)cc3)ccc2O1` (stereo not given), the activation (% of full agonist control) worked out at 29.1% and the activation (% of partial agonist control) is 64.3% (inactive).
In the same order, the values of `Cc1ccc2nc(N3C(=O)C(O)=C(C(=O)c4ccc(C)o4)C3c3ccc(O)cc3)sc2c1` (stereo not given) are 37% and 81.9% (inactive).
With `Cc1ccc(O)c(C(=O)c2cc(C#N)c(=O)n(C(C)c3ccccc3)c2)c1` (stereo not given), the activation (% of full agonist control) turned out to be 33.3% and the activation (% of partial agonist control) is 73.7% (inactive).
In the case of `O=C(c1cc(-c2ccco2)nc2ccccc12)N1CCCC(C(F)(F)F)C1` (stereo not given), the activation (% of full agonist control) turned out to be 27.6% and the activation (% of partial agonist control) was 61% (inactive).
As to `O=C(OCC1OC(Oc2ccc(O)cc2)C(O)C(O)C1O)c1ccccc1` (stereo not given), the activation (% of full agonist control) turned out to be 9.83% and the activation (% of partial agonist control) is 21.8% (inactive).
